The panel holds about 83,000 compounds, 20% with a hit somewhere; the sample as a whole holds those more often.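 Results are percent growth after 48 hours of single-concentration exposure. 100 means growth as in untreated cells, lower positive values show inhibition; negative values down to -100 show cell death.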 Values without a mark were called inactive. The source made the active and inactive calls. How the source made its calls: active means growth percent below 10; inactive means the rest.

Among the test systems are SK-MEL-2 melanoma; EKVX NSCLC; SN12C renal; UO-31 renal; TK-10 renal; ACHN renal; CAKI-1 renal; A498 renal; CCRF-CEM leukemia; MOLT-4 leukemia; SR leukemia; RPMI-8226 leukemia; OVCAR-8 ovarian; OVCAR-5 ovarian; IGROV1 ovarian; OVCAR-3 ovarian; HS 578T breast; NCI/ADR-RES ovarian; SK-OV-3 ovarian.
Common to all, as to assay: NCI-60 one-dose screen, 48 h (100 = growth as untreated, 0 = no growth, -100 = all killed)
What all share (conditions): 10 µM unless noted

For `Cc1cccc(C[C@H](NC(=O)Nc2ccc(Cl)cc2F)C(=O)N[C@@H]2C(=O)N3C[C@H](O)C[C@H]3C(=O)N3CCN(C)C[C@H]3C(=O)N[C@@H](C)C(=O)N3C[C@H](C)C[C@H]3C(=O)O[C@H]2C)c1`, the growth with SK-MEL-2 melanoma was 34.4%; with EKVX NSCLC it was 71.4%; with SN12C renal, 20.5%; in the test on UO-31 renal it was 83.6%; in the test on TK-10 renal, 81.4%; with ACHN renal it was 102%. The growth was 59.1% in the test on CAKI-1 renal; 23.7% in the test on A498 renal; 57.2% in the test with CCRF-CEM leukemia; 43.4% in the test with MOLT-4 leukemia; 45% in the test on SR leukemia; 22.6% with RPMI-8226 leukemia. For the same compound, the growth in the test with OVCAR-8 ovarian is 26.9%; in the test on OVCAR-5 ovarian, 38.8%; in the test with IGROV1 ovarian it was 50.7%; in the test on OVCAR-3 ovarian, 17.2%; with HS 578T breast, 43%; with NCI/ADR-RES ovarian, 107%.
For the compound `c1ccc(-c2nnc(-c3c[nH]c4ncccc34)s2)cc1`, the growth in the test on SK-MEL-2 melanoma was 103%; in the test on EKVX NSCLC, 37.2%; with SN12C renal it was 86.6%; in the test with UO-31 renal, 51.6%; in the test on TK-10 renal, 124%; with ACHN renal it was 69.4%. Further, the growth is 53.3% with CAKI-1 renal; 67.3% in the test on A498 renal; 101% in the test on CCRF-CEM leukemia; 83.4% in the test on MOLT-4 leukemia; 83.6% in the test with SR leukemia; 91.9% in the test with RPMI-8226 leukemia. Besides, the growth was 98.9% with OVCAR-8 ovarian; 125% in the test with OVCAR-5 ovarian; 54.6% in the test with IGROV1 ovarian; 88.5% with OVCAR-3 ovarian; 97.1% with HS 578T breast; 95.7% in the test on NCI/ADR-RES ovarian.
Consider `Cc1cccc(C[C@H](NC(=O)Nc2ccc(Cl)cc2F)C(=O)N[C@@H]2C(=O)N3C[C@H](OC(=O)CCN(C)C)C[C@H]3C(=O)N3CCCC[C@H]3C(=O)N[C@@H](C)C(=O)N3C[C@H](C)C[C@H]3C(=O)O[C@H]2C)c1`, for which the growth was 24.4% with SK-MEL-2 melanoma; 47.3% in the test with EKVX NSCLC; 12.5% with SN12C renal; 31.1% in the test with UO-31 renal; 47.8% in the test with TK-10 renal; 27.5% in the test with ACHN renal. For the same compound, the growth is 15.5% in the test on CAKI-1 renal; -11.1% (active) with A498 renal; 42.4% in the test on CCRF-CEM leukemia; 27.8% with MOLT-4 leukemia; 28.7% with SR leukemia; 10% in the test with RPMI-8226 leukemia. Besides, the growth is 16.8% in the test on OVCAR-8 ovarian; 32.6% with OVCAR-5 ovarian; 35.6% in the test on IGROV1 ovarian; 8.87% (active) with OVCAR-3 ovarian; 26.2% in the test with HS 578T breast; 94.9% in the test with NCI/ADR-RES ovarian.
In the case of `N#CCCc1c[nH]c2ccccc12`, the growth is 88.4% with SK-MEL-2 melanoma; 94.3% in the test with EKVX NSCLC; 101% in the test on SN12C renal; 68% in the test on UO-31 renal; 104% in the test with TK-10 renal; 97% in the test on ACHN renal. Moreover, the growth in the test with CAKI-1 renal was 87.3%; in the test on A498 renal it was 103%; with CCRF-CEM leukemia it was 81.6%; with MOLT-4 leukemia, 96.1%; in the test on SR leukemia it was 91.5%; in the test with RPMI-8226 leukemia, 92.7%. Also, the growth in the test with OVCAR-8 ovarian was 91.9%; in the test on OVCAR-5 ovarian it was 102%; in the test on SK-OV-3 ovarian it was 88.9%; in the test on IGROV1 ovarian it was 103%; in the test on OVCAR-3 ovarian, 98.7%; in the test on HS 578T breast it was 94.3%. Further, in the test on NCI/ADR-RES ovarian, the growth was 99.3%.
`O=C(Nc1ccc(Oc2ccc(F)cc2)c(Cl)c1)c1cccnn1`: the growth was 77.7% with SK-MEL-2 melanoma; 75% in the test on EKVX NSCLC; 63.8% in the test on SN12C renal; 55% in the test on UO-31 renal; 64.4% in the test with TK-10 renal; 73.7% in the test with ACHN renal. In addition, the growth was 54.8% with CAKI-1 renal; 61.1% in the test on A498 renal; 75.1% in the test with CCRF-CEM leukemia; 59.8% in the test on MOLT-4 leukemia; 97.6% with SR leukemia; 62.6% in the test with RPMI-8226 leukemia. Further, the growth with OVCAR-8 ovarian is 71.3%; in the test with OVCAR-5 ovarian, 84%; in the test on SK-OV-3 ovarian, 88.8%; in the test on IGROV1 ovarian, 97.6%; in the test with OVCAR-3 ovarian, 73.6%; in the test with HS 578T breast, 95.6%. Moreover, the growth in the test on NCI/ADR-RES ovarian was 69.4%.
Consider `CCOc1cccc2c(NC(C)CCCN(CC)CC)c(C)cnc12` (stereo not drawn), for which the growth was 105% with SK-MEL-2 melanoma; 104% with EKVX NSCLC; 95.2% with SN12C renal; 73.3% in the test with UO-31 renal; 101% with TK-10 renal; 109% in the test on ACHN renal. Moreover, the growth with CAKI-1 renal is 103%; with A498 renal, 97.7%; in the test with CCRF-CEM leukemia, 108%; in the test on MOLT-4 leukemia, 93.2%; with SR leukemia, 96.6%; with RPMI-8226 leukemia, 107%. Further, the growth with OVCAR-8 ovarian is 103%; in the test with OVCAR-5 ovarian it was 106%; in the test with SK-OV-3 ovarian, 95.8%; with IGROV1 ovarian it was 102%; with OVCAR-3 ovarian, 110%; in the test on NCI/ADR-RES ovarian, 114%.
Turning to `COc1ccc(-c2cc(-c3ccc(Cl)cc3)nc(NCCCCNc3ccnc4cc(Cl)ccc34)n2)cc1`, the growth in the test with SK-MEL-2 melanoma is 78%; in the test on EKVX NSCLC, 77.3%; in the test on SN12C renal, 77.1%; in the test with UO-31 renal, 35.5%; with TK-10 renal it was 107%; in the test on ACHN renal, 91.8%. Besides, the growth in the test with CAKI-1 renal was 64.3%; with A498 renal, 3.15% (active); in the test with CCRF-CEM leukemia it was 7.63% (active); in the test with MOLT-4 leukemia it was 3.22% (active); in the test with SR leukemia it was 9.44% (active); with RPMI-8226 leukemia, 23.8%. Besides, the growth was -23.3% (active) in the test on OVCAR-8 ovarian; 96.2% with OVCAR-5 ovarian; 60.8% in the test on IGROV1 ovarian; 96% in the test with OVCAR-3 ovarian; 81.5% with HS 578T breast; 72.2% with NCI/ADR-RES ovarian.
